UCHL1 inh: human UCHL1 deubiquitinase inhibition. inhibition, % at 20 µM. purified UCHL1, Ub-rhodamine cleavage fluorescence. 0.2% of 47,000 active. P09936
USP7 inh: inhibitors of human USP7 deubiquitinase; purified USP7, Ub-rhodamine cleavage fluorescence; 0.3% of 47,000 active; inhibition, % at 20 µM; Q93009; AID 1645854
USP10 inh: inhibitors of human USP10 deubiquitinase; inhibition, % at 20 µM; 1.1% of 47,000 active; purified USP10, Ub-rhodamine fluorescence, 60 min; Q14694; AID 1645856
OTUD3 block: blocks human OTUD3 ubiquitin-rhodamine cleavage; 0.7% of 47,000 active; purified OTUD3, Ub-rhodamine fluorescence, 2 h; AID 1645858; inhibition, % at 25 µM; Q5T2D3
Target sequence (Q5T2D3 whole entry, looked up): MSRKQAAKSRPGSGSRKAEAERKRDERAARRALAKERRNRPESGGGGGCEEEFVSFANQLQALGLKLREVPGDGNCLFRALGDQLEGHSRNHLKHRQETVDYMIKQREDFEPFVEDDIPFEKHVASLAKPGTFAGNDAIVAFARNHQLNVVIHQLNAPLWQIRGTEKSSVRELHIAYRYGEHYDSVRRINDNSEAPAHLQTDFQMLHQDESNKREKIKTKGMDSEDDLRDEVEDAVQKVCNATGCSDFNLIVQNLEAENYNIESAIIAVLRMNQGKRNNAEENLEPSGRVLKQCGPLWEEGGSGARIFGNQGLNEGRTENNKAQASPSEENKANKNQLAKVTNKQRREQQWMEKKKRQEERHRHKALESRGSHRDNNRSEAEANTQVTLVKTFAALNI
* hit, by the source's call. Most compounds without a hit are left out; they make up all but 1.5% or so of the library. Rule as the data show it: active = inhibition above about 30%; inactive = the rest.

SMILES	UCHL1 inh	USP7 inh	USP10 inh	OTUD3 block
CN1CCN(CCC(=O)Nc2cc(C(F)(F)F)ccc2Cl)CC1	1	0	-1	10
Cc1oc2ncn(CC(C)C)c(=O)c2c1C(=O)N(C)C1CCCCC1	2	-17	1	14
O=C(CCCCn1c(=O)c2ccccc2n(Cc2ccccc2F)c1=O)NCCc1ccccc1	1	2	11	1
CCOc1ccc(NS(=O)(=O)c2ccc(NC(=O)Nc3ccccc3)cc2)cc1	6	20	34*	-8
Cc1ccc2c(c1)c(=O)c(C(=O)c1ccccc1)cn2CC(=O)Nc1ccccc1	9	30	27	-3
Nc1ccc(F)c(NS(=O)(=O)c2ccccc2)c1	31*	12	-2	55*
Cc1cc(CSc2ncccc2C(=O)Nc2ccnn2Cc2ccccn2)no1	-3	-1	-3	-6
COc1ccc(NC(=O)c2ccc(-n3nnnc3SC)cc2)cc1Cl	0	4	17	87*
COc1ccc(S(=O)(=O)N2CCc3ccccc32)cc1C(=O)Nc1ccc2c(c1)NC(=O)C(C)O2 (stereo not given)	0	4	35*	-8
N#Cc1cccc(NC(=O)COC(=O)c2n[nH]c3ccccc23)c1	4	17	31*	-34
O=C(O)C1C(C(=O)Nc2ccccc2)C2(c3ccccc3)C(=O)C1(c1ccccc1)C(c1ccccc1)=C2c1ccccc1 (stereo not given)	7	66*	69*	64*
COc1cc(O)cc2c1C(=O)OC(C)CCCCCCC2 (stereo not given)	1	24	38*	6
Cc1c(CCC(=O)N2CC[C@@]3(O)CCCC[C@H]3C2)c(=O)oc2cc(OCc3ccc(F)cc3F)ccc12	9	-2	2	12
COC(=O)c1ccc(Cn2nnc3c(=O)[nH]c(C4CCCN(S(=O)(=O)c5ccc(C)cc5)C4)nc32)cc1 (stereo not given)	7	18	41*	13
O=c1[nH]c(C2CCN(S(=O)(=O)c3ccc(S(=O)(=O)NC4CC4)cc3)CC2)nc2c1nnn2Cc1cccc(Cl)c1	8	8	32*	2
CCc1ccccc1NC(=O)Cn1c(SCc2ccc(F)cc2)nc2cccnc21	2	22	36*	27
COc1c(O)c(C)c(C)c(O)c1OC (tested in a mixture with another compound)	1	5	3	4
O=C(NCc1ccccc1)c1cccnc1N1CCNC(c2ccccc2)C1 (stereo not given)	-2	-2	-3	-9
CC[C@@H]1CCC[C@H](C)CC[C@@H](O[C@@H]2O[C@@H](C)[C@@H](O)[C@@H](N)[C@H]2O)[C@H](CC)CCCNC1=O	18	21	14	36*
COc1ccc(Nc2nnc(Cc3ccc(Cl)cc3)c(=O)[nH]2)cc1	0	28	39*	3
O=C(CCCCn1c(=O)c2ccccc2n(CC(=O)Nc2ccc(F)cc2)c1=O)NCCc1ccccc1	0	8	15	15
CC(Sc1n[nH]c2nc3ccccc3n12)C(=O)Nc1ccc2c(c1)OCCO2 (stereo not given)	0	4	-4	34*
COc1ccccc1NS(=O)(=O)c1cccc(NC(=O)CCOc2ccccc2)c1	5	-2	6	3
C=C(C)[C@@H]1CC[C@]2(C)[C@H](CC[C@@H]3[C@@H](C(C)(O)CCC=C(C)C)CC[C@]32C)[C@@]1(C)CCC(=O)O (stereo not given in full)	45*	85*	93*	88*
O=C(c1ccc(Cl)cc1Cl)N1CC2CCCN2c2ccc(C(F)(F)F)cc21 (stereo not given)	5	4	-1	3
SMILES	UCHL1 inh	USP7 inh	USP10 inh	OTUD3 block
O=C(Cn1c(=O)n(-c2ccccc2)c(=O)c2ccc(C(=O)NCc3ccc4c(c3)OCO4)cc21)NCCC1=CCCCC1	3	10	32*	58*
Cc1ccc(NC(=O)Cc2nnc3c(-c4nc(C5CC5)no4)cccn23)cc1F	31*	53*	54*	7
C=C1Nc2ccccc2C(=O)N1c1cccc(NC(=O)c2ccc(C)c(C)c2)c1	6	2	-2	30*
CCCCCCCC[C@@H](C)[C@@H]1OC(=O)[C@H](CO)NC(=O)[C@H](C(=O)c2c[nH]c3ccccc23)NC(=O)[C@@H](CCC(=O)O)NC(=O)[C@H]1C	2	-6	24	4
COc1cccc2c1OCC(NS(=O)(=O)c1cc(C)ccc1C)C2 (stereo not given)	1	-1	5	82*
O=C(NCc1ccc2c(c1)OCO2)c1nn(C23CC4CC(CC(C4)C2)C3)cc1[N+](=O)[O-]	6	12	10	33*
COC(=O)c1ccc2c(=O)n(CCCCCC(=O)NCc3cccc(Cl)c3)c(=O)[nH]c2c1	-3	12	39*	16
O=C(C1CCN(C2=NS(=O)(=O)c3ccccc32)CC1)N1CC=C(c2ccccc2)CC1	-2	0	-4	-13
O=C(C1CCCO1)N1CCN(c2ccc(Nc3ccccc3)nn2)CC1 (stereo not given)	-3	-2	-1	-2
Cc1nn(-c2ccccc2)c2c1C1(C(=O)Nc3ccccc31)N1C(=N2)Sc2ccccc21 (stereo not given)	10	83*	6	10
Oc1ccc2c3c1[C@@H](O)C1OC1[C@]31Oc3cccc4c3[C@](C=C[C@@H]4O)(O2)O1 (stereo not given in full)	0	-5	-11	-7
O=C(c1ccco1)N1CCCC(c2cc(-c3ccccc3)n[nH]2)C1 (stereo not given)	-1	-6	6	-6
Cc1noc(C)c1CN1CC[C@H]2O[C@H](C(=O)NCc3ccco3)CC[C@H]21	-5	-1	-4	33*
CCC(C(=O)NCc1ccncc1)N(c1cccc(Cl)c1)S(C)(=O)=O (stereo not given)	3	-13	3	32*
O=C(Cn1cccc(S(=O)(=O)N2CCCC2)c1=O)Nc1ccc(F)cc1	-8	-8	-5	-15
Cc1cc(NS(=O)(=O)c2ccc(NC(=O)c3ccc(N4CCCC4)c([N+](=O)[O-])c3)cc2)no1	5	-12	31*	8
CCCCCCCC1OC(=O)Cc2cc(O)c(O)c(O)c21 (stereo not given)	63*	75*	82*	92*
Cc1cc(C)c(NC(=O)Cn2c(SCc3cccc(F)c3)nc3cccnc32)c(C)c1	3	22	12	18
Cc1nnc(-c2ccc3ccn(CC(=O)N4CCN(c5ccccc5)CC4)c3c2)o1	25	-15	47*	73*
Cc1ccc(NC(=O)c2ccccc2NC(=O)COc2cc(C)cc(C)c2)cc1	0	10	6	-3
COCC1CN(c2ncccn2)Cc2cn(CC3CCOCC3)nc21 (stereo not given)	-5	-5	-5	-14
CCOc1ccc2[nH]c(=O)c(-c3nc4ccc(C)cn4c3NCc3ccccc3)cc2c1	5	15	31*	14
Cc1sc(NC(=O)Cn2nnc3ccccc32)nc1-c1ccc2c(c1)CCN2C(=O)c1ccccc1F	3	9	56*	3

Screening results deposited in PubChem BioAssay by Buhrlage Lab, Dana-Farber Cancer Institute and Novartis Institutes for BioMedical Research (Cambridge, Mass).
